One sequence from article PMC7862700, “An all-to-all approach to the identification of sequence-specific readers for epigenetic DNA modifications on cytosine” can be followed below.

Holding throughout (assay): DAPPL (digital affinity profiling via proximity ligation, sequencing); 10 mM Tris-HCl pH 7.5, 50 mM NaCl, 1 mM DTT, 4% glycerol, room temperature, 30 min; GST-TFs on glutathione beads, 16-mer random dsDNA library, 0.1% formaldehyde crosslink after washing; high values mean tight binding
Details in all cases: protein: recombinant; tags: N-terminal GST; dsDNA, one strand shown

In one test the target is T1, ELK1 (Homo sapiens, UniProt P19419 1-428).
T1 sequence: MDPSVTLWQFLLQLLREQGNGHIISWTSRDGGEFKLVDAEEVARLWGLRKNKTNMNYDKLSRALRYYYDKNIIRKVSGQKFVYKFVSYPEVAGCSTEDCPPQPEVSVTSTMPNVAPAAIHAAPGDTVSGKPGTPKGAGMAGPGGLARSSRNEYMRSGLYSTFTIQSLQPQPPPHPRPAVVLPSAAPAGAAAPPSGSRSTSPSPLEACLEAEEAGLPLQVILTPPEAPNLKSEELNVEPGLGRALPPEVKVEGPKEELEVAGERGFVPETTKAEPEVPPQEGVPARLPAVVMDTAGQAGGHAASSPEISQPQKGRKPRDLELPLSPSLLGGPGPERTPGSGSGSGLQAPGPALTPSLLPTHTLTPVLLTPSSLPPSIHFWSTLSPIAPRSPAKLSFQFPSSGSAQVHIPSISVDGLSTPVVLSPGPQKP
Put shortly: (§1)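 GST fusions of human transcription factors were expressed in yeast and captured with glutathione beads. Once given DNA barcodes and pooled alongside a tag-only sample, they were incubated for 30 min at room temperature with 200 nmole of a random double-stranded 16-mer DNA library in Tris/NaCl/DTT/glycerol buffer, then washed, crosslinked (0.1% formaldehyde), proximity-ligated, PCR-amplified and sequenced on an Illumina NextSeq500. The binding signal of each hexamer is its read frequency for a factor divided by its frequency for the tag-only sample.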

The next test has as its target T2, GABPA (Homo sapiens, UniProt Q06546 1-454).
T2 sequence: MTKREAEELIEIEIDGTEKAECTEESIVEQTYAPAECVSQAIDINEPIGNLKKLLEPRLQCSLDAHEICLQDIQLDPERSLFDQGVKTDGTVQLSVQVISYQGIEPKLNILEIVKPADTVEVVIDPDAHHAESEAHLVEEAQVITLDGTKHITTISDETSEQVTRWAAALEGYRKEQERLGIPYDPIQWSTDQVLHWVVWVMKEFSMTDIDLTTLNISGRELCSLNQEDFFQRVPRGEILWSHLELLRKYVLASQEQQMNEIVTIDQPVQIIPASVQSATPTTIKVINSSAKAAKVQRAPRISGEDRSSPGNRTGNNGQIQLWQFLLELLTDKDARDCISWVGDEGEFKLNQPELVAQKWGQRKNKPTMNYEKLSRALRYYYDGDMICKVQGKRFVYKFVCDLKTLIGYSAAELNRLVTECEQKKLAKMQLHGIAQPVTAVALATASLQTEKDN
Put shortly:
as §1

For the next test, the target named is ELF1 (Homo sapiens, UniProt P32519 1-619). Put shortly:
as §1

In a further test the target is T3, EHF (Homo sapiens, UniProt Q9NZC4 1-300).
T3 sequence: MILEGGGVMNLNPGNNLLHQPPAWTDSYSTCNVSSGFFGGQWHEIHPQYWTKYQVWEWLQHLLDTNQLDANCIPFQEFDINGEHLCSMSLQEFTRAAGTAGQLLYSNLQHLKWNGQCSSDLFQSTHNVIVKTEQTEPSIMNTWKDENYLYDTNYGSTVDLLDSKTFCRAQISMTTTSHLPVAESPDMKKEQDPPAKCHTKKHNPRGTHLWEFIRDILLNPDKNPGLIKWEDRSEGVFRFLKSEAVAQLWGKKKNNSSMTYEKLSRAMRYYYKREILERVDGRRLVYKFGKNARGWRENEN
In short, it runs like this: as §1

A further test deals with SPIB (Homo sapiens, UniProt Q01892 1-262). In short, it runs like this:
as §1

The target in the next test is ETV5 (Homo sapiens, UniProt P41161 1-510). Put shortly: as §1
For another test, the target named is ELF4 (Homo sapiens, UniProt Q99607 1-663). Put shortly:
as §1

For the next test, the target named is T4, ELK4 (Homo sapiens, UniProt P28324-2 1-405).
T4 sequence: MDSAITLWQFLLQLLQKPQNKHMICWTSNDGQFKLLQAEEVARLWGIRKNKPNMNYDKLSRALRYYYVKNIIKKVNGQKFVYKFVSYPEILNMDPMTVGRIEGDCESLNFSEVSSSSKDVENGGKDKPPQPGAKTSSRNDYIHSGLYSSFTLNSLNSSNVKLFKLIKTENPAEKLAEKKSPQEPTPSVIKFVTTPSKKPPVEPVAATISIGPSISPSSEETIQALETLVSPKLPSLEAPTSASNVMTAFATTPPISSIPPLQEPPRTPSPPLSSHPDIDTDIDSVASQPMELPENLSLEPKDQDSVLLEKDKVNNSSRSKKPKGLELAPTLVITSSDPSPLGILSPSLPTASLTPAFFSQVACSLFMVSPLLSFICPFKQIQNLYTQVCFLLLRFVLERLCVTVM
Put shortly:
as §1

A further test deals with T5, ELF3 (Homo sapiens, UniProt P78545 1-371).
T5 sequence: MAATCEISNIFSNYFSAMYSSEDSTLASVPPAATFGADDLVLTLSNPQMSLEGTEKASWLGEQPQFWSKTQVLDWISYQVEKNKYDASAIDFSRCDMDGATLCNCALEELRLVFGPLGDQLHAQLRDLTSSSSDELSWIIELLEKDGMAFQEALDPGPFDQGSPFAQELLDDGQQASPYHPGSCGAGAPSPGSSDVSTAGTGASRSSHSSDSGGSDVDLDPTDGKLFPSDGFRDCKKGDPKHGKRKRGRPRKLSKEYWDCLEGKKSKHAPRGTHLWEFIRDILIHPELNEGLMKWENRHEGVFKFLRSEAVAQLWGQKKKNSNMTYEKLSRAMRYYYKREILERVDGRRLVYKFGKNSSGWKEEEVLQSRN
In short, it runs like this: as §1

A further test deals with ETV1 (Homo sapiens, UniProt P50549 1-477). In short, it runs like this: as §1
A further test concerns the target T6, ERF (Homo sapiens, UniProt P50548 1-548).
T6 sequence: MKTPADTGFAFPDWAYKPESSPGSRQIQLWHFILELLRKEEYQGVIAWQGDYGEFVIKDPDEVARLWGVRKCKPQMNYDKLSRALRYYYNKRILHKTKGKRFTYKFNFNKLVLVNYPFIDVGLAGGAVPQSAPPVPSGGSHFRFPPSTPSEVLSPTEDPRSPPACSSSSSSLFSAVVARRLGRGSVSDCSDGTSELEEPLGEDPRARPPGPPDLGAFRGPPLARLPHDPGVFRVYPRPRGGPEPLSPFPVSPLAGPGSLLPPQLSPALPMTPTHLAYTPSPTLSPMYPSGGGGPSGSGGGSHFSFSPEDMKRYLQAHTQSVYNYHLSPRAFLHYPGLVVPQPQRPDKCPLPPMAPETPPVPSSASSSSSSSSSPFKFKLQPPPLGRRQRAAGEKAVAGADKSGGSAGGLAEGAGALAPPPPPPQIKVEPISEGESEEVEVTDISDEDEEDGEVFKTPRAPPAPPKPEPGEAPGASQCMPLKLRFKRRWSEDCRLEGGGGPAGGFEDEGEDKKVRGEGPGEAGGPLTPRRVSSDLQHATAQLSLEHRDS
Put shortly: as §1

The next test concerns the target T7, ETV3L (Homo sapiens, UniProt Q6ZN32 1-361).
T7 sequence: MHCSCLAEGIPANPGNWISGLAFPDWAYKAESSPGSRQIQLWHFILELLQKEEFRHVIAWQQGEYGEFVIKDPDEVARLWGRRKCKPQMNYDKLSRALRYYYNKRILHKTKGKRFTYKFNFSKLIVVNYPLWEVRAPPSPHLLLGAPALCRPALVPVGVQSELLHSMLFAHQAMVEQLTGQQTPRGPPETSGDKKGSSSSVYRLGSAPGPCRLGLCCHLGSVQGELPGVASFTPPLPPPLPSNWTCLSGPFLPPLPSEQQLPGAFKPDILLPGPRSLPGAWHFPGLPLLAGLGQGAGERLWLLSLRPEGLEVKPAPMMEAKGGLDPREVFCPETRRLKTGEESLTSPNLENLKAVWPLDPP
In short, it runs like this:
as §1

A further test addresses T8, ETS2 (Homo sapiens, UniProt P15036 1-469).
T8 sequence: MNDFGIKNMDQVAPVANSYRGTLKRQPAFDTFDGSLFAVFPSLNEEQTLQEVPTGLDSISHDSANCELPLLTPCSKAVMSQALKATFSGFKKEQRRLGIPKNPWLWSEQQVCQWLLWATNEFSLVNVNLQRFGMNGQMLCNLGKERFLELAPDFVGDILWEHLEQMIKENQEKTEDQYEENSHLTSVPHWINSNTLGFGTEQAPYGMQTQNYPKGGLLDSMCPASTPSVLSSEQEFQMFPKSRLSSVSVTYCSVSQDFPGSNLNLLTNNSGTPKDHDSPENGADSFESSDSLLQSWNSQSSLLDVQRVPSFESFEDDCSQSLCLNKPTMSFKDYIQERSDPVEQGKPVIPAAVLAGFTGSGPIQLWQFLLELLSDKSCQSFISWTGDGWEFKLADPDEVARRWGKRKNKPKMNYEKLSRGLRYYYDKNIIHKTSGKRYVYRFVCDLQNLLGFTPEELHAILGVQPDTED
In short, it runs like this:
as §1

A further test has as its target T9, SPDEF (Homo sapiens, UniProt O95238 1-335).
T9 sequence: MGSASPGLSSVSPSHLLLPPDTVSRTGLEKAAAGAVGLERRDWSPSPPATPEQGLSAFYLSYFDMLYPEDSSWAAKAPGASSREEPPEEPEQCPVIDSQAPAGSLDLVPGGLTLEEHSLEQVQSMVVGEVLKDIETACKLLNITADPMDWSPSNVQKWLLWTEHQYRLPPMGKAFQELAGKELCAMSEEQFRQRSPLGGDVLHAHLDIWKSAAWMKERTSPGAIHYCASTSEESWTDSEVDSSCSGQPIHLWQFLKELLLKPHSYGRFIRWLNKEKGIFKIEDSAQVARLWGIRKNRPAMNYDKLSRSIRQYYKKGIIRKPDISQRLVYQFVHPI
Put shortly:
as §1

The target in the next test is T10, ETV3 (Homo sapiens, UniProt P41162-2 1-143).
T10 sequence: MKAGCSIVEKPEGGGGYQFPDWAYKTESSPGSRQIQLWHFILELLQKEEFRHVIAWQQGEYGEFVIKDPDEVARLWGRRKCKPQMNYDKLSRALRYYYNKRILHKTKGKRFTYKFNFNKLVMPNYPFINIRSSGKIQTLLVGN
In short, it runs like this: as §1

Chain of ELF1 (P32519 whole entry): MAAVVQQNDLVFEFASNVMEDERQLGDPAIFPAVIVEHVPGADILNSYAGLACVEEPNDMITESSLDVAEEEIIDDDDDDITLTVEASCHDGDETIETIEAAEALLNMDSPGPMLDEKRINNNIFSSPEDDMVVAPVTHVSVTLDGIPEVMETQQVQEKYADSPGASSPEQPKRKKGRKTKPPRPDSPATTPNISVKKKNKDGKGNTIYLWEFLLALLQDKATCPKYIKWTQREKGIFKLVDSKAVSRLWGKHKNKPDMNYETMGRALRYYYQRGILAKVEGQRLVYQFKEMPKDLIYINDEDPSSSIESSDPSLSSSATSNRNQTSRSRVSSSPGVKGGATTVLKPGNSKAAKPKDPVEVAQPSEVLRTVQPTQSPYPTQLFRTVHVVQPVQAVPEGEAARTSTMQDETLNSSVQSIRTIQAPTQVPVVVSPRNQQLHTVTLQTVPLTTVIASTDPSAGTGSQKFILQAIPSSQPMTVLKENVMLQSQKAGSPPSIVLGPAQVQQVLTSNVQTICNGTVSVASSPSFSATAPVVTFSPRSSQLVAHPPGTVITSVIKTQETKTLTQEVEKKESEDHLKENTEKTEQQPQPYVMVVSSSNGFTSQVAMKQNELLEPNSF
Chain of SPIB (Q01892 whole entry): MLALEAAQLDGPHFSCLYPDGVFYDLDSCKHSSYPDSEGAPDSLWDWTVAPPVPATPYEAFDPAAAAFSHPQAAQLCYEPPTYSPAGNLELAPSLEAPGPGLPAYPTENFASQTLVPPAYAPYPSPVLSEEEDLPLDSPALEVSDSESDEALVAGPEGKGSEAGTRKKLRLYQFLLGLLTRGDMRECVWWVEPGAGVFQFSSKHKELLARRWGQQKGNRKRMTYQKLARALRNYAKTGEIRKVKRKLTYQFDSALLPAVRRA
Chain of ELF4 (Q99607 whole entry): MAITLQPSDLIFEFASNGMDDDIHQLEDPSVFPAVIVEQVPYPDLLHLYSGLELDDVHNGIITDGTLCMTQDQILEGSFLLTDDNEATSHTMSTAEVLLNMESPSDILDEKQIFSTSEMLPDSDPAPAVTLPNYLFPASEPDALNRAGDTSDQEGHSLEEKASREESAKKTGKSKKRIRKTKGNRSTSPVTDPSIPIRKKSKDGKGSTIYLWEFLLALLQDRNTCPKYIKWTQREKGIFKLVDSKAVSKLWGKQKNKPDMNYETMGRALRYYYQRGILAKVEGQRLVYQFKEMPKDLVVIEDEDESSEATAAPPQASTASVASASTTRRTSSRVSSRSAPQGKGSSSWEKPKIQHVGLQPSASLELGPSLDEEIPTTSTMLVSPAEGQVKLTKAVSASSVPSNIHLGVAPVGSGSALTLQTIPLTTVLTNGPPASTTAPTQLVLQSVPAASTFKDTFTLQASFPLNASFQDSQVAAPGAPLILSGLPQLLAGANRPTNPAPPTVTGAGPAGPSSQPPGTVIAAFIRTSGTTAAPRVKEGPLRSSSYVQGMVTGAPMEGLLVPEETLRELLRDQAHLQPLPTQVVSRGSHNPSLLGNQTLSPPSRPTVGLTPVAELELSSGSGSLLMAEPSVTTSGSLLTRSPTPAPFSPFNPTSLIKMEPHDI
Chain of ETV5 (P41161 whole entry): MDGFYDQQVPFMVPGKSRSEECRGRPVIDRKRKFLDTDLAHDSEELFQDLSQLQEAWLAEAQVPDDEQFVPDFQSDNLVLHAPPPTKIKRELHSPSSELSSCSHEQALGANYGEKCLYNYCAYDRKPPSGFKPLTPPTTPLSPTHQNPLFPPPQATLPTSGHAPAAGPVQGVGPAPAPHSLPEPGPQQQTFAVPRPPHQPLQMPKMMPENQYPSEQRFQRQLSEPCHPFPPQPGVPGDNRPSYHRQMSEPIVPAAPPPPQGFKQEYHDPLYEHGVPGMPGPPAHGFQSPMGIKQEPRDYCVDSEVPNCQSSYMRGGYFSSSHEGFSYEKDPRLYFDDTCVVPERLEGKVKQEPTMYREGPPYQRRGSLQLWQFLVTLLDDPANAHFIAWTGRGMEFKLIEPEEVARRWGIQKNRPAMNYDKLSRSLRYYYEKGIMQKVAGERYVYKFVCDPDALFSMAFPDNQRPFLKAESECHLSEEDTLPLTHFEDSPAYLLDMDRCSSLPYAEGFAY
Chain of ETV1 (P50549 whole entry): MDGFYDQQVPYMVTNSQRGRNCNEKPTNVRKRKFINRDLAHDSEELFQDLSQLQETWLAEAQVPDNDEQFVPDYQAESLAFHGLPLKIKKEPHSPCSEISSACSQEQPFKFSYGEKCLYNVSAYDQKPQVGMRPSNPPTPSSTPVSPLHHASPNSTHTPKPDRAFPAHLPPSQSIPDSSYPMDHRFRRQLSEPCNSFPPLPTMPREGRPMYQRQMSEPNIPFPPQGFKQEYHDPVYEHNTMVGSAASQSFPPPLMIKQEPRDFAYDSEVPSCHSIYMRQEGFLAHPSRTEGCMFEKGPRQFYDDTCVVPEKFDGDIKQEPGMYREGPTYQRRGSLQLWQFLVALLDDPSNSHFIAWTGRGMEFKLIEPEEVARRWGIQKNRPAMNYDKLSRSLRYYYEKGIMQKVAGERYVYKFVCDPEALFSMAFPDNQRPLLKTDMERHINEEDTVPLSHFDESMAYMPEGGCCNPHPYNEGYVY

Regarding TGCAAG, the binding signal in the test with ELK1 was 1.11 fold enrichment (6-mer frequency, TF over GST control); in the test with GABPA, 1.07 fold enrichment (6-mer frequency, TF over GST control); with ELF1, 1.01 fold enrichment (6-mer frequency, TF over GST control); in the test with EHF it was 1.02 fold enrichment (6-mer frequency, TF over GST control); with SPIB, 1.04 fold enrichment (6-mer frequency, TF over GST control); with ETV5, 1.07 fold enrichment (6-mer frequency, TF over GST control). For the same sequence, the binding signal was 1.05 fold enrichment (6-mer frequency, TF over GST control) with ELF4; 1.07 fold enrichment (6-mer frequency, TF over GST control) with ELK4; 1.15 fold enrichment (6-mer frequency, TF over GST control) with ELF3; 1.03 fold enrichment (6-mer frequency, TF over GST control) with ETV1; 1.01 fold enrichment (6-mer frequency, TF over GST control) with ERF; 1.11 fold enrichment (6-mer frequency, TF over GST control) with ETV3L. The binding signal was 1.12 fold enrichment (6-mer frequency, TF over GST control) with ETS2; 1.11 fold enrichment (6-mer frequency, TF over GST control) in the test with SPDEF; 1.07 fold enrichment (6-mer frequency, TF over GST control) with ETV3.
